# Source: PubChem BioAssay (National Center for Advancing Translational Sciences (NCATS))
# The list is not random: actives were taken first. Their share in the collection is about 19%.
# IL-1B inflam inh: inhibitors of inflammasome signaling (IL-1 beta secretion); 4.7% of 360,000 active; THP-1 LPS/ATP IL-1B secretion, AlphaLISA, 16 h; active compounds read low; activity change, % at 57.5 µM; in the data active = activity change below about -50%; inconclusive = mostly about -30% to -49%
#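 Secreted IL-1B measured by AlphaLISA bead assay after 16 h compound exposure of THP-1 cells; compounds (final up to 57.5 uM) added 1 h before LPS (250 ng/mL) and ATP (1.25 mM) stimulation; lower signal means less secretion.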
# MCF10A rereplic: induces DNA re-replication in MCF 10a normal breast cells; MCF 10A DNA re-replication, Hoechst nuclear intensity, 48 h; Potency, µM (series often up to 46.1 µM), actives largely listed as activators; 2.9% of 350,000 active; also: nearly all actives have a fitted effect of over 50% in size
# TDP1 cell noCPT: qHTS for Inhibitors of human tyrosyl-DNA phosphodiesterase 1 (TDP1): qHTS in cells in absence of CPT; 15% of 420,000 active; Potency, µM (doses to about 46.2 µM), usual class: inhibitors; DT40 Tdp1-/- hTDP1 cells, no CPT, ATP luminescence, 48 h; also: nearly all actives have a fitted effect of over 55% in size
#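 Cells were dispensed at 400 per well, compounds added by pin tool, plates incubated ≥48 hr at 37 °C, then CellTiter-Glo added for 30 min at room temperature before luminescence reading. Line: DT40 Tdp1-/- complemented with hTDP1; camptothecin omitted.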
# TDP1 cell CPT: growth inhibition of DT40 Tdp1-/-;hTDP1 cells with camptothecin (screen for TDP1 inhibitors). 12% of 420,000 active. AID 686979. chicken DT40 Tdp1-/-;hTDP1 cells + 20 nM CPT, ATP luminescence, 48 h. Potency, µM (series often up to 46.2 µM), hits mostly inhibitors; also: nearly all actives have a fitted effect of over 55% in size
#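 Chicken DT40 Tdp1-/- cells stably complemented with human TDP1 were seeded at 400 cells/well in medium containing 20 nM camptothecin, exposed to pin-transferred compounds, and grown at 37 °C for at least 48 hr. Viability was read as ATP luminescence.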
# SW480 rereplic: induces DNA re-replication in SW480 colon adenocarcinoma cells; SW480 DNA re-replication, Hoechst DNA content imaging, 48 h; Potency, µM (series often up to 46.1 µM), hits mostly activators; 1.8% of 340,000 active; also: nearly all actives have a fitted effect of over 55% in size
#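 Compounds, transferred as 23 nL by pin tool, were incubated with cells for 48 hr; DNA content per nucleus was then quantified by Hoechst staining and fluorescence plate imaging.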
# Chronic BCR inh: blocks chronic active B-cell receptor signaling; Potency, µM (doses to about 46.1 µM), actives largely listed as inhibitors; ABC-DLBCL IkBa-CBG/CBR reporter, luminescence ratio, 4 h; 0.05% of 340,000 active; active = well fitted inhibition curve with a large enough effect in the signal ratio, with a control signal flat, not every such curve was filed as active; inconclusive = small, poorly fitted or top-dose-only effect, or effect the other way, or a change in a side signal; the % refers to the signal ratio
#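 Compounds up to 46 uM were incubated four hours with TMD8 cells whose green CBG68 luciferase is fused to IkappaBalpha; red CBR luminescence normalised the signal, and concentration-effect curves were fitted to fusion, red and ratio data.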
# Numbers stand for hits; – = inactive; ? = inconclusive; · = no result shown; [ ] = another dose, or the depositor's remark. Unless noted, calls follow the shape of the dose curve; as a rule, active = well fitted curve in the direction sought with a large enough effect; inconclusive = small, poorly fitted or top-dose-only effect, or another doubt; inactive = no such curve, though single readings can be large; an effect the other way counts as inactive or inconclusive.
SMILES,IL-1B inflam inh,MCF10A rereplic,TDP1 cell noCPT,TDP1 cell CPT,SW480 rereplic,Chronic BCR inh
COc1ccccc1NC(=O)c1cc2cc(Br)ccc2cc1O,?,?,3.7µM,6.5µM,–,?
COc1cccc(CNC(=O)c2ccc(NC(=O)N3CCCCc4ccccc43)cc2)c1,·,·,21µM,?,·,·
Cc1oc(-c2ccccc2NC(=O)C2CCCO2)nc1CNC(=O)c1cc(Cl)ccc1F (stereo not drawn),·,·,–,–[9.04 µM],·,·
COCCNC(=O)c1c(N)n(CCCn2ccnc2)c2nc3ccccc3nc12,?,12µM,–,–,?,?
COc1cc(CN2CCCC(C(=O)Nc3cccc(-n4cccn4)c3)C2)ccc1F (stereo not drawn),-66,–,26µM,?,–,?
O=[N+]([O-])c1cc([N+](=O)[O-])c(Oc2cccc(Cl)c2Cl)cc1NN1CCCCC1,–,–,?,23µM,–,–
NC1=NC[C@@H](CC2CCCCC2)N1CCc1cc(C(F)(F)F)cc(C(F)(F)F)c1,-108.7,?,3.66µM,3.26µM,–,–
CN[C@@H]1[C@@H](O)[C@@H](O[C@@H]2[C@@H](O)[C@H](O[C@H]3O[C@H](CN)[C@@H](O)[C@H](O)[C@H]3O)[C@@H](N)C[C@H]2NC(=O)C(O)CN)OC[C@]1(C)O (stereo partly drawn),·,·,–,–,·,·
CCC(=O)N[C@@H]1C=C[C@@H](CC(=O)NCc2ccccc2F)O[C@@H]1CO,–,·,–,–,·,·
Cc1ccc(S(=O)(=O)c2nnn3c2nc(N2CCN(c4ccccc4F)CC2)c2ccccc23)cc1C,·,·,–,–,·,·
CCOC(=O)CSc1nc2ccc(C)cc2cc1C#N,–,?,–,–,–,–
Cc1nc2c(c(C)c1CCC(=O)Nc1ccc(F)cc1)c(=O)n(C)c(=O)n2C,·,·,13µM,?,·,·
Cc1ccc(-n2nnnc2CNC(=O)c2ccc([N+](=O)[O-])o2)cc1C,-101.7,?,7.31µM,13µM,13µM,?
COc1cccc(CNC(=O)c2ccc3c(c2)c(C)c(C)n3Cc2ccccc2)c1OC,·,·,23µM,21µM,·,·
CCN(CC)CCCC(C)NC(=O)c1ccc(C(F)(F)F)cc1 (stereo not drawn),-50,–,?,–,–,–
O=C(NCCc1ccccc1)C(=O)NCCC1CCCCN1S(=O)(=O)c1ccccc1 (stereo not drawn),?,–,?,?,–,–
O=C(Nc1ccc(F)c(Cl)c1)[C@@H]1O[C@H](CO)[C@H](O)[C@H](O)[C@H]1O,–,·,–,–,·,·
CCOc1ccccc1CNC(=O)c1ccc2c(c1)sc1nc(-c3cccc(OC)c3)cn12,·,·,8.2µM,8.2µM,·,·
C=CCn1c(C)cc(C(=O)COC(=O)CCc2cc(OC)c(OC)c(OC)c2)c1C,–,–,–,–,–,?
O=C(Nc1ccc(OCC(=O)N2CCC(Cc3ccccc3)CC2)cc1)c1ccco1,?,–[0.0737 µM],29µM,21µM,–,?
CCC1(C2CCN(Cc3c(C)[nH]c4ccccc34)CC2)NC(=O)N(Cc2ccc3c(c2)OCO3)C1=O (stereo not drawn),·,·,16.4µM,23.1µM,·,·
O=C(N/N=C/c1ccc2c(c1)OCO2)C1COc2ccccc2O1 (stereo not drawn),–,–,23µM,?,–,–
CCC(=O)Nc1ccccc1-c1nc2ccccc2n(CC(=O)c2ccc(C)cc2)c1=O,·,·,–,–,·,·
Cn1c(=O)n(C)c2cc(/C=N/NC(=S)NCc3ccccc3)ccc21,–,?,26µM,?,–,–
O=S(=O)(Nc1ccc(-c2ccc(N3CCCC3)nn2)cc1)c1cc(F)ccc1F,·,·,–,?,·,·
SMILES,IL-1B inflam inh,MCF10A rereplic,TDP1 cell noCPT,TDP1 cell CPT,SW480 rereplic,Chronic BCR inh
Cc1ccc(CSc2nc3ccc(NC(=O)COc4ccccc4F)cc3s2)cc1,·,·,–,–,·,·
CCOc1ccc(CONS(=O)(=O)c2ccc(NC(C)=O)cc2)cc1Cl,–,–,9.2µM,?,?,–
Cc1sc2c(c1C)c(=O)n(CCc1ccccc1)c(=O)n2Cc1ccc(C(C)(C)C)cc1,·,·,–,–,·,·
O=C(CNS(=O)(=O)c1ccc(F)cc1)N1CCCC1,–,?,–,–,–,·
COc1ccc(-c2cn3c(n2)sc2cc(C(=O)NCCCN4CCCCC4)ccc23)cc1,·,·,0.73µM,1µM,·,·
COc1cccc(/C=N/Nc2nc3ccccc3[nH]2)c1OC,–,–,–,–,–[9.22 µM],?
CCC(=O)[C@@]1(C)[C@H](C)C[C@@H]2[C@@H]3CCC4=CC(=O)C=C[C@@]4(C)[C@H]3[C@H](O)C[C@]21C,·,–,·,·,–,·
COc1ccc(Cl)cc1Nc1nc(N2CCCC2)nc(N2CCCC2)n1,·,·,·,·,·,–
CO/N=C/c1ccc(N2CCN(C(=O)c3ccc(Cl)cc3Cl)CC2)c([N+](=O)[O-])c1,-62,–,5.8µM,10µM,–,–
COc1ccccc1N(CC(=O)NCCSc1ccccc1)S(C)(=O)=O,–,–,–,–,–,–
CCOC(=O)c1cccc(NC(=O)/C=C/c2ccc([N+](=O)[O-])cc2)c1,–,–,8.2µM,15µM,–,?
COc1ccc(-c2cc3c(=O)n(CC(=O)N4CCN(C)CC4)ncn3n2)cc1,–,–,–,20.6µM,–,?
CC1(C(=O)NS(=O)(=O)c2ccccc2)CCN1C(=O)c1ccc(C2CCCCC2)cc1 (stereo not drawn),–,·,–,–,·,·
COc1ccc(OCC(=O)Nc2ccc(S(=O)(=O)N3CCOCC3)cc2)cc1,–,–,–,–,–,–
CN(C)Cc1c(-c2ccc(Cl)cc2)nc2ccc(Cl)cn12,–,–,13µM,?,–,?
CCOC(=O)C(=O)C1=C(N2CCOCC2)/C(=C\c2ccc(F)cc2)CC1,–,?,?,–,–,–
O=C1CC(c2cccc(O)c2)Oc2ccccc21 (stereo not drawn),-82.6,–,?,?,–,–
CCOc1ccc(S(=O)(=O)N(CC(=O)NCc2cccnc2)c2ccc(F)cc2)cc1,–,–,18µM,?,–,–
O=C(Oc1ccc(-c2nnco2)cc1)c1ccc(Br)o1,–,–,–,–,–,–
CCN(CC1CCCN(CCc2cccc(F)c2)C1)C(=O)c1ccc(CSC)o1 (stereo not drawn),–,–,23.1µM,?,–,–
N#CC(c1ccc(Cl)cc1)c1ncc(C(F)(F)F)cc1Cl (stereo not drawn),–,–,–,–,–,–
Cc1ccc(NC(=O)C2CCCN(c3ncnc4c3nc3n4CCCCC3)C2)c(Br)c1 (stereo not drawn),·,·,4.11µM,5.8µM,·,·
O=C(/C=C/c1ccc2ccccc2n1)N1CCN(S(=O)(=O)c2ccc(F)cc2)CC1,-89,?,?,?,?,–
CSc1nc2sc3c(c2c(=O)n1-c1ccc(F)c(Cl)c1)CCN(C(C)=O)C3,·,·,–,–,·,·
